Measured values: ChEMBL document CHEMBL1961873, “Compounds: GSK PKIS; Assays: Nanosyn kinase panel” (2012)

Legend:
[1] = target: Sphingosine kinase 1 (Homo sapiens) (UniProt Q9NYA1); settings: at 1 µM;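 further: mean SPHK1 inhibition value reported from the GSK PKIS kinase panel screen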
[2] = target: T1, Sphingosine kinase 2 (Homo sapiens) (UniProt Q9NRA0); settings: at 0.1 µM
T1 sequence (whole entry): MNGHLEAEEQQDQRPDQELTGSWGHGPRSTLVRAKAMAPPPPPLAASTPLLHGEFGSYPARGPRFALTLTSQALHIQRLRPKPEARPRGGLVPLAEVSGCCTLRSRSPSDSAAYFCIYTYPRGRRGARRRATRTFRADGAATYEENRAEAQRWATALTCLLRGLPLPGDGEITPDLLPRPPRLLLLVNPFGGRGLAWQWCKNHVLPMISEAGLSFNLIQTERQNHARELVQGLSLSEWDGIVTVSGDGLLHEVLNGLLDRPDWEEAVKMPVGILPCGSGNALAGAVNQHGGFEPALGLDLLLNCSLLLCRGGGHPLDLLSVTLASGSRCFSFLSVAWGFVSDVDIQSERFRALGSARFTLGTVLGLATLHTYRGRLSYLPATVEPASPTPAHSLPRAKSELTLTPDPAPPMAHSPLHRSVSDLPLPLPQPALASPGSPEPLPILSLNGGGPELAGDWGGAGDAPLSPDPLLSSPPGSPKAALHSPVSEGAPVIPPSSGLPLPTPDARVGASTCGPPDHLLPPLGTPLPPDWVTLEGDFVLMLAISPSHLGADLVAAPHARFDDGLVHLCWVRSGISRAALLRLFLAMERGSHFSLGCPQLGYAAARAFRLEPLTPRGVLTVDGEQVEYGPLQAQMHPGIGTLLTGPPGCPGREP

[3] = target: T1, Sphingosine kinase 2 (Homo sapiens); settings: at 1 µM
[4] = target: Casein kinase II subunit alpha (Homo sapiens) (UniProt P68400); settings: at 0.1 µM
[5] = target: Casein kinase II subunit alpha (Homo sapiens) (UniProt P68400); settings: at 1 µM
[6] = target: T2, Inhibitor of nuclear factor kappa-B kinase subunit alpha (Homo sapiens) (UniProt O15111); settings: at 0.1 µM
T2 sequence (whole entry): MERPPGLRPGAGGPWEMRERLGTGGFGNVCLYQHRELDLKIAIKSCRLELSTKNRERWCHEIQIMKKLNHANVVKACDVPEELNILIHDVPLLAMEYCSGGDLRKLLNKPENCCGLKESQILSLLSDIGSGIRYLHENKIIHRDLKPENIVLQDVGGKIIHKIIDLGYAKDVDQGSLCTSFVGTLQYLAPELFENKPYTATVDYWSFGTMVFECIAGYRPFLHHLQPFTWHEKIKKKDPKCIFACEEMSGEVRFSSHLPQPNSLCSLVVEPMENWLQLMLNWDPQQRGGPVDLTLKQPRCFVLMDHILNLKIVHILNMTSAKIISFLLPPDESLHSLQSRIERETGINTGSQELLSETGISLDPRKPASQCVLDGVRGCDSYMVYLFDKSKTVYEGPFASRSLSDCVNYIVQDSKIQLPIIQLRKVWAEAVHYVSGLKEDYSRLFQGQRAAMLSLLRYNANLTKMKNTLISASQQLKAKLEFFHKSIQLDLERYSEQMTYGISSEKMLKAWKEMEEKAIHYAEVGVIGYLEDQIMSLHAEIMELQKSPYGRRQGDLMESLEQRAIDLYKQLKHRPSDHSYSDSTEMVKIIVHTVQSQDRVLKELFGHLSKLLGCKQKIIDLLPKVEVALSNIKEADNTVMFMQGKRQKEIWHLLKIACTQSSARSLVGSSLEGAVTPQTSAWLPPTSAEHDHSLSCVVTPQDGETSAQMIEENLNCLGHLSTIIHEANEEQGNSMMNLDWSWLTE

[7] = target: T2, Inhibitor of nuclear factor kappa-B kinase subunit alpha (Homo sapiens); settings: at 1 µM
[8] = target: T3, Inhibitor of nuclear factor kappa-B kinase subunit beta (Homo sapiens) (UniProt O14920); settings: at 0.1 µM
T3 sequence (whole entry): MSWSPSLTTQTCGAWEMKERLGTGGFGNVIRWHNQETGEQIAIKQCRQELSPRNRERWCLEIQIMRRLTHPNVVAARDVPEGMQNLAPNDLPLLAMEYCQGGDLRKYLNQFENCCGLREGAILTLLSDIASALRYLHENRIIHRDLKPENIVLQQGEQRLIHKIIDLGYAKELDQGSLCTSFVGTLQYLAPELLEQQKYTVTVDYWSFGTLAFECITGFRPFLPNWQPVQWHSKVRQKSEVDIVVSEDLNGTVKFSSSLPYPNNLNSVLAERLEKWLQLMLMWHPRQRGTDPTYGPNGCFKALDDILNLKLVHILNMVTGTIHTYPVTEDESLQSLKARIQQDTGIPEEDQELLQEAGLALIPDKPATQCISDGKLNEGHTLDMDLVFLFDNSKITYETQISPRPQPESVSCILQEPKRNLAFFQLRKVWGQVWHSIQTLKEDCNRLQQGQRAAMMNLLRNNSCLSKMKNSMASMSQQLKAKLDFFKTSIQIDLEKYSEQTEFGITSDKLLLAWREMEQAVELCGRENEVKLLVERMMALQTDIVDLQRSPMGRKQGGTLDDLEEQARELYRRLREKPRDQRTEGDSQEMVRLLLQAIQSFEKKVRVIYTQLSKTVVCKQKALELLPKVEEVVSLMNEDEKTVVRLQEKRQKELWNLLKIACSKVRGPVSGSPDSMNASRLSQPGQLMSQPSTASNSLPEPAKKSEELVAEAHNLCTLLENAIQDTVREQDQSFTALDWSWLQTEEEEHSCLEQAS

[9] = target: T3, Inhibitor of nuclear factor kappa-B kinase subunit beta (Homo sapiens); settings: at 1 µM
[10] = target: T4, Inhibitor of nuclear factor kappa-B kinase subunit epsilon (Homo sapiens) (UniProt Q14164); settings: at 0.1 µM
T4 sequence (whole entry): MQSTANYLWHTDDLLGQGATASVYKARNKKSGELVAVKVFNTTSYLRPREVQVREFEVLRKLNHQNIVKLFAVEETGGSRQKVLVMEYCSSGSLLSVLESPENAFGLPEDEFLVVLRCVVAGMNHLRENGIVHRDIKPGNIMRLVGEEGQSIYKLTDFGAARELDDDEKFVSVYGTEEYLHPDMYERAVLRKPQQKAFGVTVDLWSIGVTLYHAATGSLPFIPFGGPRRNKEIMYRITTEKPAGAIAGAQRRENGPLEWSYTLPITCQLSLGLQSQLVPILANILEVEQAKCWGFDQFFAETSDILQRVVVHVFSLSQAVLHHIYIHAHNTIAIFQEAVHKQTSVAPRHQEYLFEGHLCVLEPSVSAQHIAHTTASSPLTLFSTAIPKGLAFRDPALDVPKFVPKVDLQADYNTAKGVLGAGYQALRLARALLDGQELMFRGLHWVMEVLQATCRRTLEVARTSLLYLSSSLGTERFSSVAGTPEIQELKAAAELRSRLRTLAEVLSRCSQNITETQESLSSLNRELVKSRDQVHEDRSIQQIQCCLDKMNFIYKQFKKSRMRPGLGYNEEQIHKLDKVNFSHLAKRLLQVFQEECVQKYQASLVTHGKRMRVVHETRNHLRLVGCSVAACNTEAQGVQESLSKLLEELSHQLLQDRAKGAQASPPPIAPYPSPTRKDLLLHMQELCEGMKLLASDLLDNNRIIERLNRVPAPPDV

[11] = target: T4, Inhibitor of nuclear factor kappa-B kinase subunit epsilon (Homo sapiens); settings: at 1 µM
[12] = target: T5, Serine/threonine-protein kinase Nek1 (Homo sapiens) (UniProt Q96PY6); settings: at 0.1 µM
T5 sequence (whole entry): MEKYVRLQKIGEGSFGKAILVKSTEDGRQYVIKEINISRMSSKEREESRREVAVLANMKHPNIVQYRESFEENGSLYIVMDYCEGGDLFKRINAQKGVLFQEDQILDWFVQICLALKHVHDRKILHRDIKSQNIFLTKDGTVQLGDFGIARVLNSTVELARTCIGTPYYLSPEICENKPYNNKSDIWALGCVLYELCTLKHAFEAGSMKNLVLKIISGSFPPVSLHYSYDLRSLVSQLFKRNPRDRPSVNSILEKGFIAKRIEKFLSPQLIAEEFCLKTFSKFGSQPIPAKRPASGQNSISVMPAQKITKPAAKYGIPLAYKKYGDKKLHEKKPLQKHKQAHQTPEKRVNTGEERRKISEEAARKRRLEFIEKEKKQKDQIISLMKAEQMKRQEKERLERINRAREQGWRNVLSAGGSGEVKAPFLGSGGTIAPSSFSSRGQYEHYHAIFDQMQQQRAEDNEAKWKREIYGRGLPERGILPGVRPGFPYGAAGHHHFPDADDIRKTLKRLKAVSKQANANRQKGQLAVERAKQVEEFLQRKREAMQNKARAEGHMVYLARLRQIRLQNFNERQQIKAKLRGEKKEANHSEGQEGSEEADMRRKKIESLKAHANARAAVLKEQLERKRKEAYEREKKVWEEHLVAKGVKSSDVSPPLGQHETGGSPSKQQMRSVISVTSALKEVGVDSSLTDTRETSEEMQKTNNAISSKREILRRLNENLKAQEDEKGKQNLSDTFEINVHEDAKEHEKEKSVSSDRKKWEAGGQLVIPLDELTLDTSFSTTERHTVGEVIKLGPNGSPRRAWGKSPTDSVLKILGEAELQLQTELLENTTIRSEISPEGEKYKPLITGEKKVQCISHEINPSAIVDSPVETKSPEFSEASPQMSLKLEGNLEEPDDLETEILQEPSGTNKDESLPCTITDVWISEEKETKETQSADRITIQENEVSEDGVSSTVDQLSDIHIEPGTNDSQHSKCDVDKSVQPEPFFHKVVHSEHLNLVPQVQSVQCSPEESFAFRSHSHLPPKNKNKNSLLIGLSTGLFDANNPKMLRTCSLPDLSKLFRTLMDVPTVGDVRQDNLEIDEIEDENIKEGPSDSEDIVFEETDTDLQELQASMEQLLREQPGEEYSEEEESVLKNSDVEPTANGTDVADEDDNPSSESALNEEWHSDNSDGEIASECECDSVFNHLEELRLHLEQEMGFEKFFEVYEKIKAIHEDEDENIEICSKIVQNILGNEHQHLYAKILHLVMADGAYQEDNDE

[13] = target: T5, Serine/threonine-protein kinase Nek1 (Homo sapiens); settings: at 1 µM
[14] = target: T6, Serine/threonine-protein kinase Nek2 (Homo sapiens) (UniProt P51955); settings: at 0.1 µM
T6 sequence (whole entry): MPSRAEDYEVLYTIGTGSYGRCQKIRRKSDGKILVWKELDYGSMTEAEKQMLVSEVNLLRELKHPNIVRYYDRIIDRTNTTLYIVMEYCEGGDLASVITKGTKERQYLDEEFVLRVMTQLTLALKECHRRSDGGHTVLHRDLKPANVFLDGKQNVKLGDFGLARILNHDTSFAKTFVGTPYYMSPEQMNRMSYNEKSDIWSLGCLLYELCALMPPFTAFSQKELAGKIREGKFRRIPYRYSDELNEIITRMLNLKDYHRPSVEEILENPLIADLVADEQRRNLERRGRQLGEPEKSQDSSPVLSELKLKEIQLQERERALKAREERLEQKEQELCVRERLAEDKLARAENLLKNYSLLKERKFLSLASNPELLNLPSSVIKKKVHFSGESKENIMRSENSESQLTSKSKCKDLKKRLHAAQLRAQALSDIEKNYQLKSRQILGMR

[15] = target: T6, Serine/threonine-protein kinase Nek2 (Homo sapiens); settings: at 1 µM
[16] = target: Serine/threonine-protein kinase Nek6 (Homo sapiens) (UniProt Q9HC98); settings: at 0.1 µM
[17] = target: Serine/threonine-protein kinase Nek6 (Homo sapiens) (UniProt Q9HC98); settings: at 1 µM
[18] = target: Serine/threonine-protein kinase Nek7 (Homo sapiens) (UniProt Q8TDX7); settings: at 0.1 µM
[19] = target: Serine/threonine-protein kinase Nek7 (Homo sapiens) (UniProt Q8TDX7); settings: at 1 µM
[20] = target: T7, Serine/threonine-protein kinase Nek9 (Homo sapiens) (UniProt Q8TD19); settings: at 0.1 µM;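 further: reported value is the mean percent inhibition of NEK9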
T7 sequence (whole entry): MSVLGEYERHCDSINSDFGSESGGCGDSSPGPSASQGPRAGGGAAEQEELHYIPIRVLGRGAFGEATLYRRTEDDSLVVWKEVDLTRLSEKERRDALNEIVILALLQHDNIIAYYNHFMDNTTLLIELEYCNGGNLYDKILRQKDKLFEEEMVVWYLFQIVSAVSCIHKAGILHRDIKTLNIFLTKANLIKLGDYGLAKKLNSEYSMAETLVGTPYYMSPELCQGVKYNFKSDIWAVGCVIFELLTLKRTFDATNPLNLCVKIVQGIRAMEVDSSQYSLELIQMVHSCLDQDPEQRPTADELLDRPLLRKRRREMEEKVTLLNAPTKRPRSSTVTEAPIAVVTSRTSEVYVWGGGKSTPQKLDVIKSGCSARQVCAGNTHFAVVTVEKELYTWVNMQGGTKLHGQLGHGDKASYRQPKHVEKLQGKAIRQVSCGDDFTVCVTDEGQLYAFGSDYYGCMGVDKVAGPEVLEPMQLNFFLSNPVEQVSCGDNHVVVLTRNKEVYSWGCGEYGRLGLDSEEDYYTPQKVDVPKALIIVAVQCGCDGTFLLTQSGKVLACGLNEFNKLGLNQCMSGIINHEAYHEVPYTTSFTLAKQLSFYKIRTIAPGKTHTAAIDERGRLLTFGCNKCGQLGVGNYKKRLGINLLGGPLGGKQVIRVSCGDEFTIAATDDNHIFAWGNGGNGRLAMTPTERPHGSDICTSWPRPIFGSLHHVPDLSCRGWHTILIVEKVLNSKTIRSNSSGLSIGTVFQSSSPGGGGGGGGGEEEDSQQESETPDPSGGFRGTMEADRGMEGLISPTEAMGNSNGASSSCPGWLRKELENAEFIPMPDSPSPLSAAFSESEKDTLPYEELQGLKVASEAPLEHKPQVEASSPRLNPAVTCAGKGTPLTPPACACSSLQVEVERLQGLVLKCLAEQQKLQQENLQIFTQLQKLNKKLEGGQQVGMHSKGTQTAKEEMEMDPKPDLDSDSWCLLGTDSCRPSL

Serine/threonine-protein kinase Nek7 (Homo sapiens), sequence (Q8TDX7 whole entry, looked up): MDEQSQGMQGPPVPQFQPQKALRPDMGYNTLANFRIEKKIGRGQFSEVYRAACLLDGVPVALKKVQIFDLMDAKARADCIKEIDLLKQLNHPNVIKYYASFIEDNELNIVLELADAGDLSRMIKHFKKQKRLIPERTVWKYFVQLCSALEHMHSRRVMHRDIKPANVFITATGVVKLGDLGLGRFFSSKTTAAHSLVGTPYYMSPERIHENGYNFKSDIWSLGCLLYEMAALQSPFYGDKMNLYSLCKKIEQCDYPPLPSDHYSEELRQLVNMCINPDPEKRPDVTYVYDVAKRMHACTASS
Serine/threonine-protein kinase Nek6 (Homo sapiens), sequence (Q9HC98 whole entry): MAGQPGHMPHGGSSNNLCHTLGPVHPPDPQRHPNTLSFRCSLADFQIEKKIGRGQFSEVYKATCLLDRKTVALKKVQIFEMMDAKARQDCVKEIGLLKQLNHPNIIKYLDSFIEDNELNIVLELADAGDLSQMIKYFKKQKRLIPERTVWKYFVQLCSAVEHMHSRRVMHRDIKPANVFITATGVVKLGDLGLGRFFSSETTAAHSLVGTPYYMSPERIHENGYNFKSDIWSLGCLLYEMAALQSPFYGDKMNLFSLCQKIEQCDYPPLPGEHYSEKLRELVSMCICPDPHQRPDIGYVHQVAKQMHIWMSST
Casein kinase II subunit alpha (Homo sapiens), sequence (P68400 whole entry, looked up): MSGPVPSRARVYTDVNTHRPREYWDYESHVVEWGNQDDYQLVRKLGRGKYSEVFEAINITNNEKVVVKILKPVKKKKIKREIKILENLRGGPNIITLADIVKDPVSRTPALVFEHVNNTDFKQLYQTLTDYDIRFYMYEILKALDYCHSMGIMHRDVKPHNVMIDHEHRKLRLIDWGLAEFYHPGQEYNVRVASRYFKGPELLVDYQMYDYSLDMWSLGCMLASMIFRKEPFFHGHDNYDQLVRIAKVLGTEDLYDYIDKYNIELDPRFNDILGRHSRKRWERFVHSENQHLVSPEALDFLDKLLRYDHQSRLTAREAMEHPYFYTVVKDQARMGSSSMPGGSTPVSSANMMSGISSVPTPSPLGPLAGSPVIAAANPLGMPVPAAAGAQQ
Sphingosine kinase 1 (Homo sapiens), sequence (Q9NYA1 whole entry): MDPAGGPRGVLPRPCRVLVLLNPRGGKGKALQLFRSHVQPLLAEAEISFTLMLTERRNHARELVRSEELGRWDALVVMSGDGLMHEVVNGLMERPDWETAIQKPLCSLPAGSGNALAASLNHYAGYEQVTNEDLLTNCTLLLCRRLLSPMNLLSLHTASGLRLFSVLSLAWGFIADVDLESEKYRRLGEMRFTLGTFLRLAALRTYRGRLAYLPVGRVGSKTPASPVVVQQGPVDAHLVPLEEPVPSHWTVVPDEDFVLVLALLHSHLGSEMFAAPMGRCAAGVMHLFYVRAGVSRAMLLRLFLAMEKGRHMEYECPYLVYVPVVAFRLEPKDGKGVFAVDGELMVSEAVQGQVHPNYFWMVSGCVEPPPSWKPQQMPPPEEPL

SMILES: c1cnn2ncc(-c3ccnc(Nc4ccc5c(c4)OCCO5)n3)c2c1
- inhibition [1]: -1.74%
- inhibition [2]: 2.07%
- inhibition [3]: 0.2%
- inhibition [4]: 13.2%
- inhibition [5]: 47.5%
- inhibition [6]: 14.7%
- inhibition [7]: 60.5%
- inhibition [8]: 8.92%
- inhibition [9]: 30%
- inhibition [10]: 6.75%
- inhibition [11]: 20.5%
- inhibition [12]: 4.85%
- inhibition [13]: 20.4%
- inhibition [14]: 4.88%
- inhibition [15]: 15.4%
- inhibition [16]: 3.89%
- inhibition [17]: 4.5%
- inhibition [18]: 3.53%
- inhibition [19]: 6.49%
- inhibition [20]: 16.2%
